Laboratory results published in PubChem BioAssay (NCI).
About 83,000 compounds went through this panel and 20% of them were active in at least one assay; those are over-represented in the sample as a whole.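 A percent growth of 40 corresponds to 60% growth inhibition; 0 means no net growth; -100 means all cells died. Active threshold: below 10.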 The source made the active and inactive calls.

What follows are compounds tested on MDA-MB-468 breast (assay: NCI-60 one-dose screen, 48 h (100 = growth as untreated, 0 = no growth, -100 = all killed)). Settings: 10 µM unless noted.
With `Nc1ccccc1SC1CC(=O)N(c2ccc(I)cc2)C1=O` (stereo unspecified) the growth was 121% (inactive).
With `N#Cc1ccc(NC(=O)c2sc3nc4c(cc3c2N)C(=O)CCC4)cc1` the growth was 97.6% (inactive).
For `Cc1ccccc1/C=C/c1nn2c(-c3ccoc3C)nnc2s1`, the growth was 91.7% (inactive).
In the case of `Cc1nc(Nc2ccc(F)c(Cl)c2)sc1C(=O)O`, the growth is reported as -1.67% (active).
For `CC1(O)COCCCCOc2c(CN)cccc2NC(=O)c2nc(cnc2N)-c2ccc(cc2)S(=O)(=O)C(C)(C)C1` (stereo unspecified), the growth was -35.1% (active).
`N#Cc1c(-c2ccccc2)cc(-c2ccccc2)n(CCCCC(=O)NO)c1=O` was tested, and the growth was 20% (inactive).
For `COc1ccc(OC2=C(C#N)C(=N)N3c4ccccc4Sc4ccccc4C3N2)cc1` (stereo unspecified), the growth was 94.5% (inactive).
For `CN(C)C(=S)N(C)C`, the growth was 114% (inactive).
For `NC(=S)NN=C1CCCC1`, the growth was 14.1% (inactive).
`O=c1[nH]nc(-c2ccc(Br)cc2)cc1Cc1ccc(O)cc1` was tested, and the growth was 107% (inactive).
For `O=C(Nc1ccc(Cl)cc1)Nc1ccc(Nc2nncc3ccccc23)cc1`, the growth was 0.165% (active).
In the case of `O=C1C(=O)N(CCCCn2cc(CO)nn2)c2ccccc21`, the growth is reported as 98.6% (inactive).
For `CCCc1nn2c(CCC(=O)c3nc4ccc([N+](=O)[O-])cc4[nH]3)nnc2s1`, the growth was 114% (inactive).
For `O=C(N/N=C/c1ccccc1)C(Oc1ccccc1)c1ccccc1` (stereo unspecified), the growth was 80.2% (inactive).
`CS(=O)(=O)Nc1cc(-c2ccc3ncc(C#N)c(NCc4ccccc4O)c3c2)cnc1Cl` was tested, and the growth was -23.1% (active).
With `Cn1c([N+](=O)[O-])cnc1/C=C1\Oc2cc(Cl)ccc2C1=O` the growth was 68.7% (inactive).
